A selection: hits, their analogues and other compounds. The true share with any hit is near 14%.
Pf growth 96h: Primary qHTS for delayed death inhibitors of the malarial parasite plastid, 96 hour incubation; P. falciparum luciferase reporter growth, 96 h; Potency, µM (highest dose often 28.7 µM), for inactives: at the top dose activity change, negative = inhibition, hits mostly inhibitors; hit rate 6.9% among 320,000; note: potency is the fitted concentration of half-maximal effect
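P. falciparum expressing integrated firefly luciferase grown in erythrocytes (2% hematocrit, 0.05% parasitemia final) with compounds for 96 hours at 37 C, 5% CO2. Growth inhibition read as loss of luminescence after adding luciferase detection reagent.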
HCV inhibitor: qHTS Assay for Inhibitors of Hepatitis C Virus (HCV). Huh7.5.1 HCVcc-Cre infection, luciferase reporter, 44 h. Potency, µM (highest dose often 41.8 µM), inactives show top-dose activity change, negative = inhibition, usual class: inhibitors. hit rate 3.4% among 340,000; note: potency is the fitted concentration of half-maximal effect
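Cells (1,000/well) were plated 4 h before compound, then infected with HCVcc-Cre virus (~0.5 moi). After 44 h further culture, infection was read as luciferase luminescence following a 15 min substrate incubation at room temperature.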
HCMV inh: qHTS Assay for inhibitors of the human cytomegalovirus (HCMV); activity change, negative = inhibition, % at 57.5 µM; hit rate 4.5% among 410,000; HFF cells, HCMV-luciferase reporter, 72 h; hits give low values; in the data active = activity change below about -60%; inconclusive = no clear call, values can overlap the other calls; inactive = above about -39%
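Inhibition of viral replication was scored as loss of reporter luminescence in HFFs infected with HCMV-luciferase (MOI 1 PFU/cell) for 72 h; compounds tested at 2 doses, normalized to buffer and Salinomycin controls.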
Lassa entry inh: qHTS for Inhibitors of binding or entry into cells for Lassa Virus; Lassa virus pseudotype entry inhibition, cell reporter; Potency, µM (highest dose often 37.9 µM), for the others: at the highest dose activity change, negative = inhibition, usual class: inhibitors; hit rate 1.2% among 300,000; calls by dose curve; tested in HEK293 cells; note: potency is the fitted concentration of half-maximal effect; nearly all actives have a fitted effect of over 50% in size
Marburg entry inh: qHTS for inhibitors of binding or entry into cells for Marburg Virus. Marburg virus pseudotyped entry inhibition, cell reporter. Potency, µM (series often up to 37.8 µM), inactives show at the highest dose activity change, negative = inhibition, usual class: inhibitors. hit rate 1.8% among 300,000. AID 540276, 2011; calls by dose curve; tested in HEK293 cells; note: potency is the fitted concentration of half-maximal effect
Pf growth 48h: Primary qHTS for delayed death inhibitors of the malarial parasite plastid, 48 hour incubation; P. falciparum luciferase growth in erythrocytes, 48 h; Potency, µM (series often up to 28.7 µM), for inactives: top-dose activity change, negative = inhibition, most hits filed as inhibitors; hit rate 5.9% among 310,000; AID 504832, 2011; note: potency is the fitted concentration of half-maximal effect
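Read-out is firefly luciferase luminescence from an integrated reporter in P. falciparum, so falling signal marks reduced parasite growth. Infected erythrocytes were at 2% hematocrit and 0.1% parasitemia (final) in Albumax-supplemented RPMI 1640.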
Numbers without * were called inactive; ? = inconclusive; · = no result given; [ ] = remark or other dose. Unless noted, calls come from the whole dose curve; as a rule, active = well fitted inhibition curve with a large enough effect; inconclusive = small, poorly fitted or top-dose-only effect, or another doubt; inactive = no such curve, though single readings can be large or run the other way. % is set by controls: 0 for no effect and ±100 for the full control effect.

SMILES	Pf growth 96h	HCV inhibitor	HCMV inh	Lassa entry inh	Marburg entry inh	Pf growth 48h
COc1ccc(S(=O)(=O)NCc2nc3nc(C)cc(C)n3n2)cc1	·	10%	-2	3%[46.1 µM]	28%[46.1 µM]	·
COCC#Cc1ccc2c(c1)O[C@H](CN(C)C(=O)c1ccccc1)[C@@H](C)CN([C@H](C)CO)S2(=O)=O	·	·	-6	·	·	·
CCSc1nnc2n(-c3ccc(OC)cc3)c(=O)c3c4c(sc3n12)CCCC4	22%	-4%	-85*	0%	12%	·
COc1ccccc1N1CCN(C(=O)C(Cc2ccccc2)NC(=O)C2CCCCC2)CC1 (stereo not drawn)	0%	?	-12	-13%	-7%	10µM*
O=S(=O)(NCc1ccccc1)c1ccc2c(c1)OCCO2	19%	4%	11	0%	-4%	13%
CCOc1ccc(S(=O)(=O)NCC(c2ccco2)S(=O)(=O)c2ccc(F)cc2)cc1 (stereo not drawn)	·	·	-22	-19%[46.1 µM]	·	·
CCOc1ccc(N=C2C(=O)N(CN3CCOCC3)c3ccccc32)cc1	13µM*	-9%	28	-1%	-13%[46.1 µM]	4%
CC1(C)N=C(N)NC(Nc2ccc(Br)cc2)=N1	·	-1%	1	9%	-5%	5.2µM*
O=C(c1ccc2c(=O)n(-c3ccccc3)c(=O)[nH]c2c1)N1CCN(c2ccc(F)cc2)CC1	38%	?	-38	-8%	?	-16%
CCCOc1ccc(/C=C/c2[nH]c(=O)[nH]c(=O)c2[N+](=O)[O-])cc1OCC	?	-17%	0	-4%	5%[46.1 µM]	-8%
N#Cc1c(N2C(=O)Nc3ccccc3N2O)sc2c1CCCCCC2	9.3µM*	20%	1	-9%	5%	-25%
CC(=O)Oc1ccc(OC(C)=O)c2c1CC(C)=C(C)C2	13µM*	-15%	?	·	·	9.3µM*
COc1ccc(-c2cnnc(N/N=C/c3ccc(O)c(O)c3)n2)cc1	63%	-28%	31	4.6µM*	?	1.7µM*
COc1ccc(C(=O)N/C(=C\c2ccc(-c3cccc([N+](=O)[O-])c3)o2)C(=O)NCCCN2CCOCC2)cc1	·	·	-26	·	·	·
COc1cc(S(=O)(=O)Nc2ccccc2)ccc1N=Cc1c(C)[nH]n(-c2ccc(C)cc2)c1=O	24%	-11%	·	-5%	-10%	-19%
CC(C)NC(=O)c1ccc(-n2c(=S)[nH]c3ccccc3c2=O)cc1	55%[5.75 µM]	·	-84*	·	·	-2%
Cn1c(-c2cccc(F)c2)nc2c1c(=O)[nH]c(=O)n2Cc1ccccc1	?	0%	31	8.9µM*	0%[46.1 µM]	-28%
CN=C1N(C)C[C@@H]2[C@@H]3C(=O)N(C)C(=O)[C@@H]3[C@](Cc3ccccc3)(C(=O)OC)N12	·	4%	·	·	·	·
COc1ccc(-n2cnnc2SCC(=O)NC2CCCCC2)cc1	·	-9%	-5	-4%	20%	·
COc1ccc(NC(=O)CCC(=O)OCC(=O)c2ccc(Oc3ccc([N+](=O)[O-])cc3)cc2)cc1	9.3µM*	-2%	-13	12%	-12%[46.1 µM]	9%
CN(C)c1ccc(S(=O)(=O)N(C)C)cc1NC(=O)Cc1cccc2ccccc12	?	?	-37	?	?	?
CNC(=O)c1ccc(Nc2nnc(-c3ccc(C(N)=O)cc3)c3ccccc23)cc1	23%	3%	17	9%	?	?
COc1ccc(-c2nc3ccccn3c2NC2CCCCC2)cc1SC1CCCCC1	?	?	-99*	·	·	12µM*
COc1ccc(CNC(=O)Cc2csc3nc(-c4ccc(F)cc4)cn23)cc1	·	·	-27	0%[46.1 µM]	·	·
CC(NC(=O)C(=O)N1CCCCC1)C(c1cccs1)N1CCN(c2ccccc2F)CC1 (stereo not drawn)	1.3µM*	5%	-17	·	·	?
SMILES	Pf growth 96h	HCV inhibitor	HCMV inh	Lassa entry inh	Marburg entry inh	Pf growth 48h
Cc1ccc(-c2cnc3c(c2)C(=O)N([C@H](C)CO)C[C@H](C)[C@@H](CN(C)Cc2ccccc2F)O3)cc1	·	·	-9	·	·	·
CC(=O)Nc1ccc(S(=O)(=O)N2CCCN(S(=O)(=O)c3ccc(NC(C)=O)cc3)CC2)cc1	·	-1%	24	1%	-4%	?
O=C(NCc1ccco1)c1cc(S(=O)(=O)N2CCCc3ccccc32)ccc1Cl	-18%	?	-67*	?	?	·
CCCNC(=O)N1CCC(c2nc3ccccc3s2)CC1	?	?	-75*	·	·	1%[0.00184 µM]
O=c1c2ccccc2c(C=NCCCN2CCOCC2)c(O)n1Cc1ccccc1	-12%	-9%	51	-4%	-26%	10µM*
O=C1C=C(C#Cc2ccc(Oc3ccccc3)cc2)C[C@@H](c2ccc(F)cc2)C1	·	·	-24	·	·	·
Nc1cc[n+](CC(=O)c2ccc3c(c2)OCCO3)cc1	?	?	-82*	?	-11%	4.7µM*
O=C(NCc1ccccc1)C1C(c2ccc3c(c2)OCO3)=Nc2ccccc2N1C(=O)c1ccccc1 (stereo not drawn)	·	·	-21	·	·	·
CC(C)(C)n1nnnc1C(c1ccncc1)N1CCCCCC1 (stereo not drawn)	?	26%	33	-5%	-25%	-22%
Cc1ccc(C(=O)Nc2ccc(N3CCN(C(=O)c4cccs4)CC3)cc2)c(Cl)c1	48%	?	?	?	?	9.3µM*
CC(C)Cn1nc(C(=O)Nc2cccc(S(=O)(=O)N3CCCC3)c2)c2ccccc2c1=O	9.3µM*	?	-33	?	?	12µM*
CC(C)c1ccc(C2Sc3ccccc3NC3=C2C(=O)c2ccccc23)cc1 (stereo not drawn)	·	·	-100*	18%[46.1 µM]	?	·
CCOc1ccc(CNC(=O)CCC(=O)n2ncc3ccc(Cl)cc32)cc1	?	10%	38	·	·	-2%
COc1ccc(NC(=O)Cn2c(=O)n(Cc3ccco3)c(=O)c3cc(OC)c(OC)cc32)cc1	·	·	-97*	?	11%[46.1 µM]	·
COc1ccc(-n2cc(-c3ccc(Cl)cc3)[nH]c2=S)cc1	?	-6%	-16	·	·	?
OC[C@@H]1O[C@@H](n2cnc3c(NC4CCCC4)ncnc32)[C@H](O)[C@H]1O	·	·	·	·	20%	·
O=C(CCNS(=O)(=O)c1ccc(Cl)cc1)N1CCCCCC1	12µM*	·	-12	-8%	6%	8%
COC(=O)c1ccc(NC(=O)CCc2c(C)nn(-c3ccc(N4CCOCC4)nn3)c2C)cc1	·	·	47	1%[46.1 µM]	·	·
COCCCN1C(=O)C(O)=C(C(=O)c2ccco2)[C@H]1c1ccc(Br)cc1	·	·	·	·	-1%	·
COc1ccc(-c2cc(CNc3nc4cc(-c5ccccc5C)sc4c(=O)n3C)on2)cc1	·	·	80	·	·	·
CCCNc1nc(=S)n(-c2ccccc2)c(C)c1C(C)=O	0%	9%	?	1%	16%[46.1 µM]	3%
O=C(NCCc1ccccc1)c1ccc2nc(-c3ccco3)c(-c3ccco3)nc2c1	-14%	11µM*	·	?	?	·

Assay outcomes as filed in PubChem BioAssay.
